Laboratory results as given in the supplement of paper PMC6522484.
± gives the standard deviation of the averaged measurements.

Columns and labels:
[1] = tested on: DLD1; assay: cell viability (CellTiter-Glo) relative to plate median (fraction of plate median); higher = more viable cells; conditions: 5 µM; treatment time 24 h; reporter: 7TFP
Method in brief: (§1)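 For this screen, colorectal cancer cell lines carrying stable lentiviral TCF/Wnt firefly luciferase reporters, either 7TFP or TCF4/Wnt, were seeded into 384-well plates. A day's wait of 24 h preceded addition of library compounds at a final 5 µM, which stayed on the cells for 24 h. Firefly luciferase or CellTiterGlo luminescence, read on parallel plates, was normalised to the plate median per well, and the reported value is the mean of two independent replicates.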

[2] = tested on: HCT116; assay: as above; conditions: 5 µM; treatment time 24 h; reporter: TCF4/Wnt
Method in brief: as §1

[3] = tested on: SW480; assay: as above; conditions: 5 µM; treatment time 24 h; reporter: 7TFP
Method in brief: as §1

[4] = tested on: DLD1; assay: TCF/Wnt firefly luciferase reporter signal relative to plate median (fraction of plate median); higher = higher Wnt reporter signal; conditions: 5 µM; treatment time 24 h; reporter: 7TFP
Method in brief: as §1

[5] = tested on: SW480; assay: as above; conditions: 5 µM; treatment time 24 h; reporter: 7TFP
Method in brief: as §1

Row | Structure (SMILES) | cell viability [1] | cell viability [2] | cell viability [3] | TCF/Wnt firefly luciferase reporter signal [4] | TCF/Wnt firefly luciferase reporter signal [5]
1 | C[C@H]1O[C@@H](O[C@H]2[C@@H](O)C[C@H](O[C@H]3[C@@H](O)C[C@H](O[C@H]4CC[C@@]5(C)[C@H](CC[C@@H]6[C@@H]5CC[C@]5(C)[C@@H](C7=CC(=O)OC7)[C@@H](O)C[C@]65O)C4)O[C@@H]3C)O[C@@H]2C)C[C@H](O)[C@@H]1O | 0.632 ± 0.13 | 0.649 ± 0.21 | 0.765 ± 0.11 | 0.611 ± 0.61 | 0.685 ± 0.25
2 | C[C@]12CCC(=O)C=C1C=C[C@@H]1[C@@H]2CC[C@@]2(C)[C@H]1CC[C@@]2(O)CCC(=O)O | 1.02 ± 0.07 | 1.16 ± 0.014 | 1.04 ± 0.028 | 1.01 ± 0.05 | 1.06
3 | CCC(=O)O[C@H]1CC[C@H]2[C@@H]3CCC4=CC(=O)CC[C@]4(C)[C@H]3CC[C@]12C | 1.02 ± 0.045 | 0.894 ± 0.06 | 1 ± 0.012 | 0.994 ± 0.17 | 0.99 ± 0.013
4 | CC(=O)O[C@H]1C[C@@H]2CC[C@@H]3[C@H](CC[C@@]4(C)[C@H]3C[C@H]([N+]3(C)CCCCC3)[C@@H]4OC(C)=O)[C@@]2(C)C[C@@H]1[N+]1(C)CCCCC1 | 0.9865 ± 0.0064 | 1.03 ± 0.062 | 0.963 ± 0.011 | 1.01 ± 0.093 | 0.9685 ± 0.0078
5 | CC1(C)C2CC(=O)[C@]3(C)C(CC[C@@]4(C)[C@H](c5ccoc5)OC(=O)C5OC543)[C@@]2(C)[C@@H](O)C[C@H]1O (stereo not given in full) | 0.996 ± 0.048 | 1.04 ± 0.057 | 0.995 ± 0.05 | 1.01 ± 0.098 | 1.02 ± 0.054
6 | O=c1cccc2n1C[C@@H]1CNC[C@H]2C1 | 0.978 ± 0.045 | 0.981 ± 0.015 | 1.005 ± 0.0071 | 0.84 ± 0.15 | 0.907 ± 0.044
7 | C[C@@H]1C[C@@H]([C@H](O)CC2CC(=O)NC(=O)C2)C(=O)[C@@H](C)C1 | 0.892 ± 0.059 | 0.5955 ± 0.0035 | 0.967 ± 0.076 | 0.387 ± 0.088 | 0.665 ± 0.15
8 | Oc1ccc2c3c1O[C@H]1[C@@H](O)CC[C@@]4(O)[C@@H](C2)N(CC2CCC2)CC[C@]314 | 1 ± 0.067 | 1 ± 0.014 | 0.942 ± 0.082 | 0.979 ± 0.03 | 1.06 ± 0.064
9 | CC1CC(Cl)CCC1C(=O)OC(C)(C)C (stereo not given) | 0.973 ± 0.052 | 1.045 ± 0.0071 | 0.956 ± 0.025 | 0.976 ± 0.034 | 0.989 ± 0.03
10 | CC1C[C@H]2CC(=O)[C@H]3CCCN4CCC[C@H]2[C@]34C1.[O-][Cl+3]([O-])([O-])O (stereo not given in full) | 0.97 ± 0.011 | 1.01 ± 0.031 | 0.933 ± 0.0042 | 1.1 ± 0.099 | 1.1 ± 0.16
11 | C/C=C/[C@H]1O[C@@](O)([C@@H](C)[C@H](O)[C@H](C)[C@H]2OC(=O)/C(OC)=C/C(C)=C/[C@@H](C)[C@@H](O)[C@@H](CC)[C@@H](O)[C@H](C)C/C(C)=C/C=C/[C@@H]2OC)C[C@@H](O[C@H]2C[C@@H](O)[C@H](OC(N)=O)[C@@H](C)O2)[C@@H]1C [Concanamycin A] | 0.886 ± 0.095 | 0.998 ± 0.059 | 1.04 ± 0.035 | 0.806 ± 0.2 | 0.9 ± 0.12
12 | COc1cc2c(c3oc4cccc(O)c4c(=O)c13)[C@@H]1C=CO[C@@H]1O2 [Sterigmatocystin] | 1.1 ± 0.16 | 1.17 ± 0.014 | 1.08 ± 0.057 | 0.845 ± 0.25 | 0.902 ± 0.077
13 | CC(=O)NC1CCSC1=O (stereo not given) | 1.03 ± 0.055 | 1.01 ± 0.019 | 1.03 ± 0.028 | 1.02 ± 0.12 | 0.902 ± 0.12
